The nature of experiment [1]: ATG_XTT_Cytotoxicity: Cytotoxicity Assessment in the Attagene TRANS-FACTORIAL HepG2 Assay (AID 2283584).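 On AC50: cells exposed to compound for 24 h before reading; active means loss of viability signal versus DMSO baseline.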 The essentials:
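XTT readout of cell number in transfected HepG2 cells, 24 h post-dosing; DMSO serves as negative control and baseline, with activity taken as loss of viability signal.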

Experiment [2] in a line: TOX21_p53_BLA_p2_viability: Viability Assessment in the Tox21 HCT-116 p53 Agonism Beta-lactamase Assay, Phase 2 (AID 2283591).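 Further: compound exposure lasted 16 h at 37 °C; actives lower the ATP signal meaning cytotoxicity.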 The gist of the method: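 Cytotoxicity readout: CellTiter-Glo ATP luminescence, 30 min at room temperature, after the beta-lactamase read. Cells were HCT116 exposed 16 h at 37C to compounds pin-transferred at 217-fold dilution from DMSO stocks.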

The target in experiment [3] is Cellular tumor antigen p53 (Homo sapiens) (UniProt P04637). The experiment in a line: TOX21_p53_BLA_p2_ratio: Tox21 HCT-116 p53 Agonism Beta-lactamase Assay, Ratio, Phase 2 (AID 2283592). The essentials:
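In this cell-based reporter format, HCT116 cells were dosed with chemicals delivered from DMSO by 217-fold dilution and incubated 16 h at 37C. Emission at 460 and 530 nm after 2 h CCF4-AM loading provided the ratio, fitted upward versus DMSO.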

Experiment [4] is described as follows: TOX21_p53_BLA_p3_viability: Viability Assessment in the Tox21 HCT-116 p53 Agonism Beta-lactamase Assay, Phase 3 (AID 2283593).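 Further: cells exposed to compound for 16 h before reading.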 The essentials: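 Cellular ATP was quantified by CellTiter-Glo luminescence, read after 30 min at room temperature. Beforehand, HCT116 cells (4000/well) received compound 5 h post-seeding, 217-fold diluted from DMSO, then incubated 16 h at 37C.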

Experiment [5] addresses Cellular tumor antigen p53 (Homo sapiens) (UniProt P04637). The experiment in a line: TOX21_p53_BLA_p3_ratio: Tox21 HCT-116 p53 Agonism Beta-lactamase Assay, Ratio, Phase 3 (AID 2283596). The gist of the method:
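HCT116 p53-bla cells (4000/well) given compound in DMSO (217-fold dilution) after 5 h, incubated 16 h at 37C. CCF4-AM substrate 2 h at room temperature; 460/530 nm emission ratio, gain fitted against DMSO.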

Experiment [6] can be described thus: TOX21_p53_BLA_p4_viability: Viability Assessment in the Tox21 HCT-116 p53 Agonism Beta-lactamase Assay, Phase 4 (AID 2283597).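 Further: hits lower the luminescence signal meaning cytotoxicity.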 The gist of the method: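 We seeded HCT116 p53 reporter cells at 4000/well and waited 5 h. We then added compounds in DMSO at a 217-fold dilution and incubated for 16 h. Viability was read as CellTiter-Glo luminescence after 30 min at RT.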

Experiment [7] deals with Cellular tumor antigen p53 (Homo sapiens) (UniProt P04637). The experiment is described as follows: TOX21_p53_BLA_p5_ratio: Tox21 HCT-116 p53 Agonism Beta-lactamase Assay, Ratio, Phase 5 (AID 2283599). The essentials:
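Beta-lactamase reporter ratio (blue 460 nm over green 530 nm, 405 nm excitation) after 2 h CCF4-AM loading, in HCT-116 cells exposed 16 h at 37 C to compounds pinned at 217-fold dilution. Increases relative to DMSO baseline scored.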

The nature of experiment [8]: TOX21_p53_BLA_p5_viability: Viability Assessment in the Tox21 HCT-116 p53 Agonism Beta-lactamase Assay, Phase 5 (AID 2283600). The gist of the method:
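Compounds, pinned from DMSO at 217-fold dilution, were left on the cells for 16 h. The viability endpoint was ATP content measured by CellTiter-Glo luminescence, where falling signal reflects cytotoxicity.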

Experiment [9] deals with Cellular tumor antigen p53 (Homo sapiens) (UniProt P04637). The experiment is described as follows: TOX21_p53_BLA_p4_ratio: Tox21 HCT-116 p53 Agonism Beta-lactamase Assay, Ratio, Phase 4 (AID 2283601). The gist of the method:
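Signal is the blue/green (460nm/530nm) ratio of cleaved versus uncleaved CCF4-AM substrate, read after 2 h substrate loading. Cells were HCT116 carrying the p53-responsive beta-lactamase reporter, dosed 16 h at 37C, 5% CO2; CellTiter-Glo measured in parallel.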

“And” between values parts separate entries of the source, which are not always exact repeats. Equal entries are not always repeated. Results filed as inconclusive are left out. Where a structure was tested more than once in an assay, its records may differ in their call. The source made the active and inactive calls. How the source made its calls: active means hit-call score of the fitted dose curve at least 0.9, where 1 is the maximum; inconclusive means response in the unintended direction; inactive means score below 0.9.

Cellular tumor antigen p53 (Homo sapiens), sequence (P04637 whole entry, looked up): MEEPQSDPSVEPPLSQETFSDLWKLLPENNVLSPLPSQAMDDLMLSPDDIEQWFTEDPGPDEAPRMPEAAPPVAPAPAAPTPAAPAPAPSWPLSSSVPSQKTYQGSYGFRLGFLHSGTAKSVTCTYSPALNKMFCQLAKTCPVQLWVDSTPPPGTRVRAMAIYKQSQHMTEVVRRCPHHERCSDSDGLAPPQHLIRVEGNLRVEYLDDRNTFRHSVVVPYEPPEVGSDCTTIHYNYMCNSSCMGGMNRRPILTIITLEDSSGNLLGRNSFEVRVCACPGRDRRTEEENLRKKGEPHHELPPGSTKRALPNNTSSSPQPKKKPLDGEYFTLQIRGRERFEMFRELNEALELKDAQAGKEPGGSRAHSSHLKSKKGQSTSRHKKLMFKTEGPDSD

As to `OC[C@H]1O[C@@H]2O[C@H]3[C@H](O)[C@@H](O)[C@@H](O[C@H]4[C@H](O)[C@@H](O)[C@@H](O[C@H]5[C@H](O)[C@@H](O)[C@@H](O[C@H]6[C@H](O)[C@@H](O)[C@@H](O[C@H]7[C@H](O)[C@@H](O)[C@@H](O[C@H]8[C@H](O)[C@@H](O)[C@@H](O[C@H]9[C@H](O)[C@@H](O)[C@@H](O[C@H]1[C@H](O)[C@H]2O)O[C@@H]9CO)O[C@@H]8CO)O[C@@H]7CO)O[C@@H]6CO)O[C@@H]5CO)O[C@@H]4CO)O[C@@H]3CO`, the outcome in experiment [1] was inactive.
In the case of `CCOC(=O)C(C#N)=C(c1ccccc1)c1ccccc1`, the call in experiment [1], in experiment [2], in experiment [3], in experiment [4], in experiment [5] and in [6] was inactive. Also, the result in experiment [7] and in [8] was inactive.
`CCO/C=C1\N=C(c2ccccc2)OC1=O`: the call in [1], in experiment [2], in [3], in experiment [4], in experiment [5] and in experiment [6] was inactive. The result in [7] was inactive.
For the compound `CCCCC(CC)COC(C)=O` (stereo not given), the compound was called inactive in [1].
Same read-out and setting: the value for `C=CC(C)C#N` (stereo not given) was “inactive”.
Take `CCC(=O)OCCOc1ccccc1`: the result in experiment [1] was inactive.
Same read-out and setting: the value for `O=C1OC(=O)c2c(Br)c(Br)c(Br)c(Br)c21` was “inactive”.
Take `COC(=O)C=C(C)CCC=C(C)C`: the compound was classed as inactive in experiment [1], in experiment [2], in experiment [3], in [4], in experiment [5] and in [6]. Further, the outcome in experiment [7] was inactive.
Take `CC(C)(C)C1=CC(=O)C(C(C)(C)C)=CC1=O`: the result in [1] was inactive.
On to `CC(C)=CCCC(C)CC(=O)O` (stereo not given), for which, in [1], the call was inactive.
Turning to `C=Cc1ccc(C)cc1`, the result in [1], in experiment [2], in experiment [3], in experiment [4], in experiment [5] and in experiment [6] was inactive. The outcome in experiment [7] and in experiment [8] was inactive.
For `OCCCCC(O)CO` (stereo not given), the compound was classed as inactive in experiment [1], in [2], in [3], in experiment [4], in experiment [5] and in experiment [6]. The result in experiment [7] and in experiment [8] was inactive.
What is called AC50 is the concentration giving half of the maximal activity seen. As to `CCc1cc(Cc2cc(CC)cc(C(C)(C)C)c2O)c(O)c(C(C)(C)C)c1`, the call in experiment [1] was inactive. The AC50 in [2] was 4.87 µM (active); in experiment [3], 14.9 µM (active); in experiment [4] it was 16.1 µM (active); in experiment [5], 32.6 µM (active); in [6] it was 5.48 µM (active); in experiment [7] it was 29.3 µM (active). For the same compound, in experiment [8], the AC50 was 20.1 µM (active).
For `CC(C)(C)CC(C)(C)c1ccc(OCCOCC[N+](C)(C)Cc2ccccc2)cc1`, the AC50 was 44.9 µM (active) in experiment [1]; 37.1 µM (active) and 32.8 µM (active) in [2]; 56.2 µM (active) and 34.8 µM (active) in [3]; 60.7 µM (active) and 23 µM (active) in experiment [4]; 61 µM (active) in experiment [5]; 33.7 µM (active) and 23 µM (active) in [6]. Besides, the concentration at half-maximal activity (AC50) in experiment [7] is 79.3 µM (active) and 36.8 µM (active); in experiment [8], 73.6 µM (active); in experiment [9], 70.9 µM (active) and 42.1 µM (active). Besides, the result in experiment [5] and in experiment [8] was inactive.
For `CCCCCCOCCOCCO`, the result in experiment [1] was inactive.
`Nc1ccc2c(O)cc(S(=O)(=O)O)cc2c1`: the outcome in [1], in experiment [2], in experiment [4], in experiment [5], in experiment [6] and in experiment [8] was inactive. Moreover, the AC50 in [3] was 23.1 µM (active) and 18.3 µM (active); in experiment [5], 12.9 µM (active); in [7], 33.1 µM (active) and 21.3 µM (active); in experiment [9] it was 46.1 µM (active) and 16 µM (active).
On to `CCCCCCCC(=O)OCC(O)CO` (stereo not given), for which the compound was classed as inactive in experiment [1], in experiment [2], in experiment [3], in [4], in experiment [5] and in experiment [6]. For the same compound, the outcome in [7] and in [8] was inactive.
Regarding `CC=Cc1ccc(OCC)c(O)c1`, the result in experiment [1] was inactive.
For `Nc1ccc(N)c2c1C(=O)c1ccccc1C2=O`, the result in [1], in experiment [2], in experiment [4], in experiment [5], in [6] and in experiment [7] was inactive. Further, in [8], the result was inactive. Also, the AC50 in experiment [3] is 7.9 µM (active).
In the case of `COc1ccc(CCN2CCC(Nc3nc4ccccc4n3Cc3ccc(F)cc3)CC2)cc1`, the result in experiment [1] and in [4] was inactive. The AC50 was 15.2 µM (active) and 38.9 µM (active) in experiment [2]; 31.1 µM (active) and 43.8 µM (active) in [3]; 15.2 µM (active) in experiment [4]; 37.5 µM (active) in experiment [5]; 14.4 µM (active) and 23 µM (active) in [6]; 38.8 µM (active) and 42.9 µM (active) in experiment [7]. The AC50 in experiment [8] was 25.7 µM (active) and 40.5 µM (active); in experiment [9] it was 32.5 µM (active) and 43.3 µM (active).
`Cc1cc(C)nc(NS(=O)(=O)c2ccc(N)cc2)n1`: the outcome in [1], in [2], in experiment [3], in experiment [4], in experiment [5] and in experiment [6] was inactive. Further, the outcome in experiment [7] and in experiment [8] was inactive.
For the compound `CCCCCCCCCC(C)C=O` (stereo not given), the result in experiment [1], in experiment [2], in experiment [3], in [4], in experiment [5] and in experiment [6] was inactive. Further, the result in experiment [7], in [8] and in experiment [9] was inactive.
For the compound `O=C(c1ccccc1)C(O)c1ccccc1` (stereo not given), the result in [1] was inactive.

The values are drawn from PubChem BioAssay (EPA / NIEHS).
